Results filed as inconclusive are left out. Active and inactive are the calls of the source. How the source made its calls: active means hit-call score of the fitted dose curve at least 0.9, where 1 is the maximum; inconclusive means response in the unintended direction; inactive means score below 0.9.

The test is described as follows: ATG_M_32_TRANS: Attagene TRANS-FACTORIAL HepG2 Assay for M32 Transcription Factor (Internal Marker) (AID 2282984). The note with it: HepG2 Attagene TRANS M32 internal marker reporter. As to the method:
ATG_TRANS is a cell-based, multiplexed-readout assay that uses HepG2, a human liver cell line, with measurements taken at 24 hours after chemical dosing in a 24-well plate.ATG_M_32_TRANS is one of 30 assay component(s) measured or calculated from the ATG_TRANS assay. It is designed to make measurements of mRNA induction, a form of inducible reporter, as detected with fluorescence intensity signals by Reverse transcription polymerase chain reaction (RT-PCR) and Capillary electrophoresis technology.Data from the assay component ATG_M_32_TRANS was analyzed into 1 assay endpoint. This assay endpoint, ATG_M_32_TRANS, was analyzed in the positive analysis fitting direction relative to DMSO as the negative control and baseline of activity. Using a type of inducible reporter, measures of mRNA for gain-of-signal activity can be used to understand the background control at the transcription factor-level as they relate to the gene . Furthermore, this assay endpoint can be referred to as a secondary readout, because this assay has produced multiple assay endpoints where this one serves a background control function. To generalize the intended target to other relatable targets, this assay endpoint is annotated to the background measurement intended target family, where the subfamily is internal marker.
Human liver HepG2 cells are transiently transfected with multiple reporter transcription units (MRTUs) in 6-well plates using FuGene 6 reagent (Roche; 3 ml FuGene/1 mg DNA). The MRTU constructs are regulated by a cis-regulating element (promoter). […] A major difference between the CIS and TRANS system is that in CIS activities of endogenous TFs are measured, whereas the TRANS assay evaluates changes in activities of exogenous, chimeric NR-Gal4 proteins. […] At the end of 24 hour incubation, total RNA was isolated using TriZol reagent (Invitrogen). The isolated RNA is then reverse-transcribed using oligo(dT) primer and Mo-MLV reverse transcriptase (Invitrogen) with DNAse I (Ambion) treatment for 30 min. The one-tenth of the produced cDNA was amplified by PCR using Taq DNA polymerase (Invitrogen) and two reporter sequence-specific primers. The PCR products were fluorescently labeled by primer extension with 6-arboxyfluorescein (6-FAM) 5'-labeled reporter sequence-specific primer (2 min at 95 C, 20 s at 68 C and 10 min at 72 C) and these products were digested with 5U of HpaI (New England Biolabs) for 2h at 37 C. The fragments were purified using Qiaquick PCR columns (Qiagen), analyzed on an ABI 3130xL genetic analyzer (Applied Biosystems) with peak positions identified by using a set of X-rhodamine (ROX)-labeled MapMarker1000 molecular weight standards (BioVentures). The raw capillary electrophoresis data was processed using Attagraph software (Attagene).
In the case of `O=C(O)C(F)(F)C(F)(F)C(F)(F)C(F)(F)F`, the call was inactive.

`CC(C)(C)C(=O)CC(=O)C(F)(F)C(F)(F)C(F)(F)F`: the call was inactive.

In the case of `C#C[C@]1(O)CC[C@H]2[C@@H]3CCc4cc(OC)ccc4[C@H]3CC[C@@]21C`, the outcome was inactive.

`Nc1ccc(S(=O)(=O)Nc2nccs2)cc1`: the result was inactive.

As to `CCc1ccc(C(c2ccc(CC)cc2)C(Cl)Cl)cc1`, the molecule was called inactive.

Turning to `O=S(=O)(O)c1ccc2ccccc2c1`, the result was inactive.

On to `CC/C=C\CCOC(=O)c1ccccc1`, for which the result was inactive.

Take `CCN(Cc1cccc(S(=O)(=O)O)c1)c1ccc(C(=C2C=CC(=[N+](CC)Cc3cccc(S(=O)(=O)O)c3)C=C2)c2ccc(O)cc2S(=O)(=O)[O-])cc1`: the result was inactive.

For `FC(F)(F)C(F)(F)C(F)(F)C(F)(F)C(F)(F)C(F)(F)C(F)(F)C(F)(F)F`, the result was inactive.

On to `OCCCC(F)(F)C(F)(F)C(F)(F)F`, for which the result was inactive.

With `FC(F)(F)C(F)(F)C(F)(F)C(F)(F)C(F)(F)C(F)(F)CC1CO1` (stereo not given), the result was inactive.

Turning to `CC(C)=CCCC(C)CCOC(=O)C(C)C` (stereo not given), the molecule was classed as inactive.

With `O=C(O)C(F)(F)C(F)(F)C(F)(F)C(F)(F)C(F)(F)C(F)(F)C(F)(F)C(F)(F)C(F)(F)C(F)(F)C(F)(F)C(F)(F)C(F)(F)F`, the call was inactive.

On to `O=C(OCCOCCOCCOC(=O)c1ccccc1)c1ccccc1`, for which the molecule was called inactive.

Take `FC(F)(F)C(F)(F)C(F)(F)C(F)(F)C(F)(F)C(F)(F)C(F)(F)I`: the molecule was called inactive.

As to `CCO[Si](CCC(F)(F)C(F)(F)C(F)(F)C(F)(F)C(F)(F)C(F)(F)F)(OCC)OCC`, the call was inactive.

Regarding `C=CC(=O)OCC(F)(F)C(F)(F)C(F)(F)C(F)(F)COC(=O)C=C`, the outcome was inactive.

Regarding `CC(Cc1ccc(O)c(O)c1)C(C)Cc1ccc(O)c(O)c1` (stereo not given), the molecule was called inactive.

With `C=CC(F)(F)C(F)(F)C(F)(F)C(F)(F)C(F)(F)C(F)(F)C(F)(F)C(F)(F)C=C`, the call was inactive.

For the molecule `C=CC/C=C/C/C=C/C/C=C/C`, the outcome was inactive.

With `FC1CC(F)(F)C(F)(F)C1(F)F` (stereo not given), the molecule was called inactive.

As to `O=C(CC(=O)C(F)(F)C(F)(F)F)C(F)(F)F`, the molecule was called inactive.

On to `OCC(F)(F)C(F)(F)C(F)(F)F`, for which the outcome was inactive.

On to `Nc1ccc(Oc2cccc(Oc3ccc(N)cc3)c2)cc1`, for which the result was inactive.

Take `O=C(Cl)C(F)(F)C(F)(F)C(F)(F)C(F)(F)C(F)(F)C(F)(F)C(F)(F)C(F)(F)F`: the molecule was called inactive.

`O=S(=O)(O)C(F)(F)C(F)(F)C(F)(F)C(F)(F)C(F)(F)C(F)(F)C(F)(F)F`: the result was inactive.

As for `OCC(F)(F)C(F)(F)C(F)(F)C(F)(F)C(F)(F)C(F)F`, the call was inactive.

Regarding `O=C(O)C(F)(F)C(F)(F)C(F)(F)C(F)(F)C(F)(F)C(F)(F)C(F)(F)C(F)(F)C(F)(F)C(F)F`, the result was inactive.

On to `CC(C)c1ccccc1N`, for which the call was inactive.

For the molecule `O=P(O)(O)OCCC(F)(F)C(F)(F)C(F)(F)C(F)(F)C(F)(F)C(F)(F)F`, the result was inactive.

For `O=S(=O)(OCCOC(F)(F)F)C(F)(F)F`, the result was inactive.

With `O=C(O)C(F)(OC(F)(F)C(F)(OC(F)(F)C(F)(F)C(F)(F)F)C(F)(F)F)C(F)(F)F` (stereo not given), the result was inactive.

Regarding `CO[Si](OC)(c1ccccc1)c1ccccc1`, the result was inactive.

For the molecule `NC(=O)C(F)(F)C(F)(F)C(F)(F)C(F)(F)F`, the molecule was classed as inactive.

As for `CCCCC(CC)COP(=O)(O)OCC(CC)CCCC` (stereo not given), the molecule was classed as inactive.

As for `FC(F)(I)C(F)(F)C(F)(F)C(F)(F)I`, the molecule was classed as inactive.

Regarding `CC/C=C\CCOC(C)=O`, the call was inactive.

For the molecule `FC(F)(F)C(F)(F)C(F)(F)C(F)(F)C(F)(F)C(F)(F)CCS`, the molecule was called inactive.

Turning to `CCCCCCCCC(F)(F)C(F)(F)C(F)(F)C(F)(F)C(F)(F)C(F)(F)F`, the molecule was classed as inactive.

As for `C1COCCN1`, the result was inactive.

The values are drawn from PubChem BioAssay (EPA / NIEHS).
